Measured values reported in PubChem BioAssay (NCI).
The panel holds about 79,000 compounds, 15% with a hit somewhere; the sample as a whole holds those more often. Calls of active or inactive are those of the source. No stated cut-off is given here; in the data, active means growth inhibition above about 70%; inactive means the rest.

What was measured:
[1] = NCI Yeast Anticancer Drug Screen. Data for the rad50 strain (AID 155);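 further: 0% = growth of vehicle-only cultures of the same strain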; conditions: S. cerevisiae rad50 strain growth inhibition; at 50.0 µM; stronger effect = higher value
How it was run: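 Yeast carrying a defined DNA repair defect were exposed to test compounds, and growth was compared with vehicle-treated controls to give percent inhibition.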

[2] = NCI Yeast Anticancer Drug Screen. Data for the mec2-1 strain (AID 157); conditions: S. cerevisiae mec2-1 strain, at 50.0 µM, stronger effect = higher value
How it was run: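 Each compound was tested on mec2-1 yeast, a strain altered in DNA damage repair or cell cycle control. Growth inhibition is reported relative to vehicle.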

[3] = NCI Yeast Anticancer Drug Screen. Data for the sgs1 mgt1 strain (AID 161);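 further: 0% = growth of cultures given vehicle only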; conditions: S. cerevisiae sgs1 mgt1 strain, at 50.0 µM, stronger effect = higher value
How it was run: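 Read-out: growth inhibition vs vehicle controls. Cells: mutant yeast strain deficient in DNA damage repair.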

[4] = NCI Yeast Anticancer Drug Screen. Data for the cln2 rad14 strain (AID 165);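 further: 0% = growth equal to vehicle treated cultures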; conditions: S. cerevisiae cln2 rad14 strain, at 50.0 µM, stronger effect = higher value
How it was run: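 Test compounds were added to cln2 rad14 yeast cultures; inhibition of growth was then determined by comparison with vehicle treatment.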

[5] = NCI Yeast Anticancer Drug Screen. Data for the bub3 strain (AID 167); conditions: S. cerevisiae bub3 mutant strain, at 50.0 µM, stronger effect = higher value
How it was run: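 Compounds were applied to a genetically altered yeast strain carrying a cell-cycle control defect. Growth inhibition was scored against vehicle-treated controls.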

[6] = NCI Yeast Anticancer Drug Screen. Data for the mlh1 rad18 strain (AID 175); conditions: S. cerevisiae mlh1 rad18 strain growth inhibition; at 50.0 µM; stronger effect = higher value
How it was run: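 Inhibition values reflect reduced growth of mutant yeast versus vehicle-treated controls following compound exposure; the mutations affect DNA damage repair.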

Measured: growth inhibition

COC(=O)Nc1nc2c(OC)c(OC)c(OC)cc2[nH]1
inactive: [1] -5.15% | [2] -6.75% | [3] -3.95% | [4] -17.9% | [5] -18.6% | [6] -17.1%

O=C1CCC(c2ccccc2)(c2ccccc2)CC1
inactive: [1] 31.8% | [2] -24.6% | [3] -16.1% | [4] -15.5% | [5] 0.15% | [6] 17.5%

CCC(C)NS(=O)(=O)c1ccc(Cl)cc1 (configuration not stated)
inactive: [1] 18.4% | [2] 9.55% | [3] 6.45% | [4] 8.6% | [5] 5.85% | [6] 3.7%

C=C1C(C2(C)C=CC(=O)OC3(C)COC(=O)CC32)C(OC=O)C(OC(=O)C(O)C(C)CC)C2(C)C(c3ccoc3)CC(OC(C)=O)C12O (configuration not stated)
inactive: [1] 7.9% | [2] -5.2% | [3] -4.65% | [4] -0.45% | [5] 16.3% | [6] -21.4%

CCCC(C)(C)O
inactive: [1] 2.15% | [2] 9.15% | [3] 22.1% | [4] -21.3% | [5] 10.4% | [6] -3.65%

CCCn1c(CC)nc([N+](=O)[O-])c1Sc1ncn[nH]1
inactive: [1] -14.7% | [2] -23.1% | [3] -7.1% | [4] 9.1% | [5] -5.6% | [6] -11.5%

O=S(=O)(CCc1ccccc1)c1nc2ccccc2s1
inactive: [1] -1.5% | [2] -1.85% | [3] -2.8% | [4] -11.9% | [5] -37.5% | [6] -11.5%

CCCCN(CCCC)CCC(O)c1cc(-c2ccc(C(F)(F)F)cc2)nc(-c2ccc(C(F)(F)F)cc2)c1 (configuration not stated)
inactive: [1] 24.3% | [2] -4.9% | [3] -37.6% | [4] -8.7% | [5] -55.6% | [6] -41.2%

COc1cc2cc(-c3ccc(Cl)c(Cl)c3)[n+](C)cc2cc1OC
inactive: [1] 36% | [2] 20.1% | [3] 35.3% | [4] 21.6% | [5] -3.55% | [6] 13.7%

CCN(Cc1cc(Cl)cc(C)c1O)Cc1c(O)ccc2ccccc12
active: [1] 99.5% | [2] 99.2% | [3] 99.3% | [4] 99.3% | [5] 98.6% | [6] 99.7%

CCOC(=O)C(c1ccccc1)C(Cc1ccccc1)(c1ccccc1)c1ccccc1 (configuration not stated)
inactive: [1] 10.1% | [2] 9.2% | [3] 17.3% | [4] 19.6% | [5] -4.6% | [6] 10.7%

COc1ccc(NC(=O)c2cc3ccccc3cc2OC(=O)NC(C)(C)C)cc1
inactive: [1] -12.5% | [2] -13.3% | [3] -7.15% | [4] 2.5% | [5] -0.15% | [6] -32.8%

CCN(CC(=O)NC(=O)c1ccccc1)c1ccccc1
inactive: [1] -1.75% | [2] -14% | [3] -4.75% | [4] -34.5% | [5] 5.5% | [6] -12.7%

CC(=O)Nc1ccc(N=C/C=C/c2ccccc2)cc1
inactive: [1] -24.6% | [2] -56.5% | [3] 5.9% | [4] 2.05% | [5] -44.5% | [6] 2.05%

CNC(=O)Oc1ccc2c(c1)[C@]1(C)CCN(C)[C@@H]1N2C
inactive: [1] -9.7% | [2] -29.8% | [3] -32.7% | [4] -5.55% | [5] -35.7% | [6] -37.2%

CC(=O)OCc1cocc1COC(C)=O
inactive: [1] -17.2% | [2] -36% | [3] 20.4% | [4] -3.2% | [5] -4.1% | [6] 8.3%

C=CN1C(=O)NC2(CCCCC2)C1=O
inactive: [1] -33.8% | [2] -40% | [3] -40.4% | [4] 7.55% | [5] -10.3% | [6] -25.6%

CNC(=O)NCCc1c[nH]c2ccccc12
inactive: [1] -35.9% | [2] -19.9% | [3] -49.1% | [4] -24.1% | [5] -26.7% | [6] -40.9%

O=C(OC1CCC2(CC1)N=NC1(CCC(OC(=O)c3ccccc3)CC1)S2)c1ccccc1 (configuration not stated)
inactive: [1] -1.15% | [2] 18.3% | [3] -2.25% | [4] -7.6% | [5] -1.1% | [6] 8.1%

CC(=O)C(N=NC1CCC(S(=O)(=O)NB2N=CS2)CC1)C(=O)Nc1ccccc1C (configuration not stated)
inactive: [1] -32.2% | [2] -1.05% | [3] -5.9% | [4] 16.5% | [5] 9.35% | [6] 15.4%

COc1ccccc1/C=N/Nc1nnc2c3ccccc3c3ncccc3c2n1
inactive: [1] -28.8% | [2] -45.8% | [3] -22.5% | [4] -10.8% | [5] -8.55% | [6] -34%

C1=Cc2ccccc2Nc2ccccc21
inactive: [1] -1.9% | [2] -7.35% | [3] -10.8% | [4] 1.65% | [5] -11.9% | [6] -23.5%

CC(C)C(=O)c1ccccc1Cl
inactive: [1] 2.85% | [2] -7.05% | [3] -2.45% | [4] -0.35% | [5] 2.7% | [6] -8%

CCOP(=O)(OCC)OC1CC(n2cc(C)c(=O)n(C)c2=O)OC1CO[Si](C)(C)C(C)(C)C (configuration not stated)
inactive: [1] 19.1% | [2] 1.5% | [3] 25.9% | [4] 17.6% | [5] 20.9% | [6] -12.7%

CCOC(=O)/C(=C/O)NC(=O)c1ccccc1
inactive: [1] -10.4% | [2] 18.8% | [3] -5.5% | [4] -18.9% | [5] -9.95% | [6] 19.4%

CCOc1ccc(NC(=O)/C(Cc2nc3ccccc3[nH]c2=O)=N\O)cc1
inactive: [1] 21.9% | [2] -5.1% | [3] -15.9% | [4] 15.8% | [5] 4.1% | [6] -4.7%

CCCC[Si](C)(C)CCCC
inactive: [1] -6.35% | [2] -5.95% | [3] -24.9% | [4] -11.2% | [5] -2.1% | [6] -5.3%

O=C(O)CC(=O)Nc1cc([N+](=O)[O-])ccc1OCc1ccccc1
inactive: [1] -2.95% | [2] 3.6% | [3] -1.1% | [4] -14.7% | [5] 5.7% | [6] 0.85%

CSC(=O)c1sc(SC)[n+](-c2ccccc2)c1O
inactive: [1] 4.95% | [2] -20.2% | [3] -1% | [4] -5.5% | [5] -13.3% | [6] -7.9%

CCCCC(=O)OCC(=O)[C@]1(O)Cc2c(O)c3c(c(O)c2[C@@H](OC2CC(NC(=O)C(F)(F)F)C(O)C(C)O2)C1)C(=O)c1c(OC)cccc1C3=O (some centres not stated)
inactive: [1] 19.5% | [2] 21.3% | [3] 29.9% | [4] 4.9% | [5] 53% | [6] 30.8%

Clc1ccc(OCCSCCCCCCCCCCSCCOc2ccc(Cl)cc2)cc1
inactive: [1] -2% | [2] -3.4% | [3] 13.9% | [4] -24% | [5] -8.7% | [6] -21.1%

C=CCN(CC=C)CCNc1cc(C)nc(/N=C(\N)Nc2ccc(Cl)c(Cl)c2)n1
active: [1] 94.7% | [2] 94.2% | [3] 96.8% | [4] 87% | [5] 94.7% | [6] 97.9%

CCOC(=O)C(C)c1nc2cc(N3CCOCC3)c(F)cc2[nH]c1=O (configuration not stated)
inactive: [1] 24.6% | [2] -7.55% | [3] 11.7% | [4] 28.6% | [5] 5.7% | [6] 4.95%

CCOc1ccccc1/C=C1\NC(=O)NC1=O
inactive: [1] -38.6% | [2] -35% | [3] -35% | [4] -14.9% | [5] 2.6% | [6] -6.7%

CCOC(=O)C1C(c2ccc(Br)cc2)N(Cc2ccccc2)C(c2ccc(Br)cc2)C(C(=O)OC)S1(=O)=O (configuration not stated)
inactive: [1] -42.2% | [2] -49.5% | [3] -16.6% | [4] -25.1% | [5] -21.4% | [6] -22.1%

C[C@@H]1Nc2ccccc2[C@H]1C
inactive: [1] -25.6% | [2] -37.5% | [3] -53.1% | [4] 7.75% | [5] -42.6% | [6] -8.1%

COC1=C(O)C(=O)N(C)C(=O)C1
inactive: [1] 20.4% | [2] 9.35% | [3] 29.2% | [4] 0.75% | [5] -14.7% | [6] 10.8%
